This is part of a sample that, as a whole, favours compounds with a hit. Of some 83,000 tested, about 20% had one in any assay.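 Values shown are percent growth following 48 h exposure of cells in 96-well plates to a single concentration of compound; below 10 was considered active.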 Unmarked numbers belong to inactive results. Active and inactive are the calls of the source.

Among the test systems are SK-MEL-2 melanoma; EKVX NSCLC; SN12C renal; UO-31 renal; TK-10 renal; CAKI-1 renal; A498 renal; MOLT-4 leukemia; ACHN renal; CCRF-CEM leukemia.
What all share (assay): NCI-60 one-dose screen, 48 h (100 = growth as untreated, 0 = no growth, -100 = all killed)
Details in all cases: 10 µM unless noted

With `C=CC(=O)N1CC=C(c2cc3c(N[C@H](C)c4ccccc4)ncnc3[nH]2)CC1`, the growth with SK-MEL-2 melanoma is 106%; with EKVX NSCLC, 30.5%; in the assay with SN12C renal, 22.4%; in the assay with UO-31 renal, 19%; with TK-10 renal, -3.79% (active); in the assay on CAKI-1 renal, 11.3%. Besides, the growth is -17.4% (active) in the assay with A498 renal and 97.8% with MOLT-4 leukemia.

With `Cc1ccc(-c2nnc(SCc3ccc(O)c4ncccc34)o2)cc1`, the growth was 34.8% with SK-MEL-2 melanoma; 22.1% in the assay on EKVX NSCLC; -12.8% (active) in the assay with UO-31 renal; 24.3% with TK-10 renal; 10.3% with ACHN renal; 24.8% in the assay on CAKI-1 renal. The growth with A498 renal is 36.5%; with CCRF-CEM leukemia, 12.3%; in the assay with MOLT-4 leukemia, 10.8%.

In the case of `CC(=O)Nc1cccc(Nc2nc(N[C@@H](C)c3ccccc3)c3ccccc3n2)c1`, the growth in the assay on SK-MEL-2 melanoma was 38.2%; in the assay on EKVX NSCLC, 24%; in the assay with SN12C renal it was 33.4%; in the assay with TK-10 renal, 54.1%; in the assay on ACHN renal, 28.6%; in the assay with CAKI-1 renal, 18.5%. Moreover, the growth was -33.5% (active) in the assay on A498 renal and -17% (active) in the assay with MOLT-4 leukemia.

Regarding `NC(=O)c1c(NC(=O)c2ccc(F)cc2F)sc2c1CCC(=O)C2`, the growth with SK-MEL-2 melanoma is 102%; with EKVX NSCLC, 73.6%; in the assay with SN12C renal, 72.9%; in the assay with TK-10 renal, 61.9%; in the assay with ACHN renal it was 7.96% (active); with CAKI-1 renal it was 33.9%. Further, the growth was 100% in the assay with A498 renal, 18.3% in the assay with CCRF-CEM leukemia and 40.6% with MOLT-4 leukemia.

On to `Cc1occc1-c1nc2s/c(=C/c3ccc(-c4cc(C(F)(F)F)ccc4Cl)o3)c(=O)n2n1`, for which the growth in the assay on SK-MEL-2 melanoma was 109%; in the assay on EKVX NSCLC it was 100%; in the assay on TK-10 renal, 114%; in the assay on ACHN renal, 102%; in the assay on CAKI-1 renal, 89.2%; in the assay on A498 renal, 105%. Further, the growth with MOLT-4 leukemia is 113%.

For the molecule `O=C(CN1CCN(c2cc(=O)n(-c3ccccc3)c3ccccc23)CC1)Nc1cccc(C(F)(F)F)c1`, the growth with SK-MEL-2 melanoma was 92%; with EKVX NSCLC it was 42.9%; in the assay with UO-31 renal, 33%; in the assay on TK-10 renal it was 74.4%; in the assay on ACHN renal, 58.5%; with CAKI-1 renal it was 56.9%. Besides, the growth is 52.9% in the assay with A498 renal, 53.4% in the assay on CCRF-CEM leukemia and 34.8% in the assay on MOLT-4 leukemia.

Take `Nc1ncc(-c2ccc3ncnc(N4CCc5cc(F)c(F)cc54)c3c2)cn1`: the growth is 33.2% in the assay with SK-MEL-2 melanoma; 25.1% in the assay on SN12C renal; 8.51% (active) in the assay on UO-31 renal; -2.82% (active) in the assay with TK-10 renal; 19.5% with ACHN renal; 15.3% in the assay with CAKI-1 renal. Further, the growth in the assay on A498 renal was -42.9% (active); in the assay with CCRF-CEM leukemia, 24.2%; in the assay with MOLT-4 leukemia, 8.56% (active).

In the case of `Oc1ccc(CSc2nnc(-c3ccc(Cl)cc3)n2-c2ccccc2)c2cccnc12`, the growth with SK-MEL-2 melanoma is 35.2%; in the assay with SN12C renal, 33.2%; in the assay with UO-31 renal, 0.657% (active); in the assay with TK-10 renal it was 28.2%; in the assay with ACHN renal, 30.5%; with CAKI-1 renal it was 48.7%. The values for the growth in the assay with A498 renal, in the assay with CCRF-CEM leukemia and in the assay with MOLT-4 leukemia were 50.2%, 20.8% and 28.5%, respectively.

As to `CC(=O)c1cc(C(=O)c2ccc(Br)cc2)n2cc(C)cc(C)c12`, the growth in the assay on SK-MEL-2 melanoma was 102%; with EKVX NSCLC, 71.7%; in the assay on UO-31 renal it was 84.8%; with TK-10 renal it was 103%; in the assay on ACHN renal it was 98.9%; in the assay with A498 renal, 76.8%. In addition, the results for the growth in the assay on CCRF-CEM leukemia and with MOLT-4 leukemia were 97% and 87%, respectively.

Turning to `Cc1ccc(S(=O)(=O)N(CC[C@@H]2C[C@H]2c2cc3ccccc3o2)S(=O)(=O)c2ccc(C)cc2)cc1`, the growth in the assay with SK-MEL-2 melanoma was 102%; in the assay on EKVX NSCLC, 95.3%; in the assay on UO-31 renal it was 80%; in the assay on TK-10 renal, 98.6%; in the assay on ACHN renal it was 98.2%; in the assay with CAKI-1 renal it was 86%. Also, the growth is 75.8% with A498 renal, 93.3% in the assay on CCRF-CEM leukemia and 88.8% in the assay with MOLT-4 leukemia.

As to `N/C(=N\C(N)=N\c1nc2ccccc2s1)c1cccc(F)c1`, the growth was 98% [5 µM] in the assay with SK-MEL-2 melanoma; 81.4% [5 µM] with EKVX NSCLC; 82.8% [5 µM] with UO-31 renal; 187% [5 µM] with TK-10 renal; 85.9% [5 µM] with ACHN renal; 84% [5 µM] in the assay with CAKI-1 renal. Further, the growth was 97.1% [5 µM] with A498 renal, 93.9% [5 µM] in the assay on CCRF-CEM leukemia and 84.9% [5 µM] in the assay with MOLT-4 leukemia.

For the molecule `COc1cc(/C=C2\C(=O)Nc3ccccc32)ccc1OCc1ccc(F)cc1`, the growth was 107% with SK-MEL-2 melanoma; 97.7% with EKVX NSCLC; 84.7% in the assay on UO-31 renal; 130% in the assay on TK-10 renal; 102% with ACHN renal; 89.2% with A498 renal. Besides, the growth was 102% with CCRF-CEM leukemia and 96.8% with MOLT-4 leukemia.

For the molecule `CN1CCN(c2ccc(/C=N/Nc3nc4ccccc4c(=O)n3-c3ccccc3)cc2)CC1`, the growth with SK-MEL-2 melanoma was 107%; in the assay on EKVX NSCLC it was 100%; in the assay with TK-10 renal, 91.3%; with ACHN renal, 108%; in the assay with A498 renal, 89.8%; with CCRF-CEM leukemia, 105%. Moreover, the growth in the assay on MOLT-4 leukemia was 104%.

For `COc1cc2nc(Cl)nc(Nc3cccc(C4=Nc5c(N)nc(N)nc5NC(c5ccccc5)C4)c3)c2cc1OC` (configuration not stated), the growth in the assay on SK-MEL-2 melanoma is 88.8%; with SN12C renal, 93.4%; in the assay with UO-31 renal it was 94.4%; in the assay on TK-10 renal, 110%; with ACHN renal it was 91.8%; with CAKI-1 renal, 96.1%. Also, the growth was 88.9% in the assay on A498 renal, 34.8% in the assay on CCRF-CEM leukemia and 54.5% in the assay on MOLT-4 leukemia.

For `CCC(CC)N1C(=O)/C(=c2\sc3n(c2=O)NC2C(N=3)N(CC)C(=O)N2CC)c2ccccc21` (configuration not stated), the growth is 101% in the assay with SK-MEL-2 melanoma; 59.6% in the assay on EKVX NSCLC; 54.4% in the assay with UO-31 renal; 127% in the assay on TK-10 renal; 50.4% in the assay with ACHN renal; 50.8% with CAKI-1 renal. The growth was 52.3% with A498 renal, 55.3% in the assay with CCRF-CEM leukemia and 59.8% in the assay with MOLT-4 leukemia.

Source of the values: PubChem BioAssay (NCI).
